Data published in PubChem BioAssay (NCATS).
Records with an inconclusive call do not appear. The source made the active and inactive calls. Unless noted, calls follow the shape of the dose curve; as a rule, active = well fitted curve in either direction with a large enough effect (not every such curve was filed as active); inconclusive = small, poorly fitted or top-dose-only effect, or another doubt; inactive = flat fitted curve, though single readings scatter.

Columns and labels:
[1] = AP1 Signaling Pathway (AID 357); conditions: ME-180 AP-1-bla reporter, EGF-induced, beta-lactamase ratio, 5 h; at 17.2 µM (top of the series) unless noted;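 also: ME-180 reporter cells stimulated with EGF at its EC50 level; % is scaled to controls: 0 for no effect and ±100 for the full control effect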
Outline: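 Cells are seeded overnight, exposed to compound titrations and an EC50 level of EGF for 5 hours at 37 °C, then loaded with CCF4 dye for 2.5 hours. Beta-lactamase activity under the AP-1 element is read as a blue/green ratio.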

[2] = NFAT Signaling Pathway (AID 444); conditions: Jurkat NFAT-bla M1, carbachol, beta-lactamase ratio, 5 h; at 17.2 µM (top of the series) unless noted;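 also: carbachol stimulus at about its EC50 of 1 µM final; % is scaled to controls: 0 for no effect and ±100 for the full control effect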
Outline: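 Jurkat cells with NFAT-driven β-lactamase reporter and co-expressed M1 receptor, stimulated with carbachol (final 1 uM, ~EC50), compound titration, 5 h at 37 °C. CCF4 loaded 1 h at RT; 460/530 nm ratio gave %activity and AC50.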

[3] = Stat Signaling Pathway (AID 446); conditions: ME-180 SIE beta-lactamase reporter, IL-6 stimulated, 5 h; at 17.2 µM (top of the series) unless noted;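 also: ME-180 cervical cancer cells given 40 pM IL-6 alongside compound; SIE-controlled beta-lactamase reporter measured as 460/530 nm FRET emission ratio; % is scaled to controls: 0 for no effect and ±100 for the full control effect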
Outline: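 ME-180 cells carrying a SIE-driven beta-lactamase reporter are stimulated with 40 pM IL-6 for 5 h at 37C in the presence of compound. The 460/530 nm FRET substrate ratio is read after 2.5 h at RT. Data are normalised to 300 pM IL-6 and to 125 nM JAK inhibitor controls.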

[4] = target: Cytochrome P450 1A2 (Homo sapiens) (UniProt P05177); experiment: p450-cyp1a2 (AID 410; calls by dose curve; also: potency is read from the fitted curve at half-maximal effect;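 as to activity change, negative = inhibition: -100% = full effect of reference inhibitor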)
Outline: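 20nM CYP1A2 with 100uM Luciferin-ME (at Km) in 100mM KPO4; compound preincubated 10 min, NADPH regeneration added, 60 min at room temperature. Luciferin quantified by luminescence after detection reagent; normalized to 57 uM furafylline.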

[5] = target: Glucocorticoid receptor (Homo sapiens) (UniProt P04150); experiment: GR-GFP Redistribution (AID 450;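 active = compounds whose dose series gives a full or clear partial fitted curve of increased nuclear translocation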; also: potency is read from the fitted curve at half-maximal effect)
[6] = target: Glucocorticoid receptor (Homo sapiens) (UniProt P04150); experiment: GR-EFC Redistribution (AID 451; calls by dose curve; also: potency is read from the fitted curve at half-maximal effect); conditions: CHO-K1 GR-EFC translocation, beta-gal luminescence, 2 h
Outline: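 CHO-K1 cells expressing nuclear EA and GR-ED fragments of b-gal; compounds titrated up to 46 uM final, 2 h at 37 C. GR nuclear translocation read as complemented b-gal luminescence after 1 h RT detection.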

[7] = target: Mitogen-activated protein kinase 10 (Mus musculus) (UniProt Q61831); experiment: JNK3 AlphaScreen Assay (AID 530);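 also: kinase came from lysate of stimulated human HepG2 cells; signal reports phosphorylation of biotinylated GST-cJun 1-79 at Ser73 with 10 µM ATP; % is scaled to controls: 0 for no effect and ±100 for the full control effect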
Outline: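 Pre-activated (IL-1β/TNFα) JNK3 in HepG2 lysates phosphorylates biotin-GST-cJun(1-79), 10 uM ATP; anti-phospho-cJun(Ser73) AlphaScreen read at room temperature, pH 7.6 Tris buffer. Compounds pre-incubated 15 min as titrations.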

[8] = target: 3',5'-cyclic-AMP phosphodiesterase 4B (Homo sapiens) (UniProt Q07343); experiment: qHTS Assay for Inhibitors of PDE-IV (AID 607; active = well fitted activation curve with a large enough effect in the main read-out, with a control signal flat, not every such curve was filed as active; also: % of control where 0% means no effect)
Outline: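 HEK293 ACTOne cells with CNG channel (1000/well), endogenous PDE4; membrane potential dye, compounds up to 22.9 uM final. Fluorescence Ex 535/Em 590; RO 20-1724 (100 uM final) as reference.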

[9] = target: Guanine nucleotide-binding protein G(i) subunit alpha-1 (Homo sapiens) (UniProt P63096); experiment: qHTS Assay for Inhibitors of RGS12 GoLoco Motif Activity (Green Fluorophore) (AID 879; active = well fitted curve in the direction sought with a large enough effect; an effect the other way counts as inactive or inconclusive;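 also: 0% = labeled peptide with Gαi1 and full inhibition = labeled peptide alone without protein; negative values mean loss of peptide binding seen as reduced polarization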)
Outline: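 Fluorescence polarization assay: 50 nM Gαi1 with 10 nM FITC-labeled RGS12 GoLoco peptide in 10 mM Tris pH 7.5, 150 mM NaCl, 0.1 mM GDP, 0.05% NP40, 10 min at room temperature with compound.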

[10] = qHTS Assay for Identification of Small Molecule Agonists for Thrombopoietin (TPO) Signaling Pathway (AID 917; active = well fitted curve in the direction sought with a large enough effect; an effect the other way counts as inactive or inconclusive; also: % is scaled to controls: 0 for no effect and ±100 for the full control effect)
Outline: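 Reporter: GpIIb promoter–luciferase in murine Ba/F3 expressing human TPO receptor. Pre-starved of IL-3 overnight; compounds with 26 pM TPO, 24 hrs, 37 C/5% CO2; luminescence read.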

[11] = target: Muscarinic acetylcholine receptor M1 (Rattus norvegicus) (UniProt P08482); experiment: qHTS Assay for Antagonists of Acetylcholine Muscarinic M1 Receptor: Measurement of IP-One Response (AID 944; active = well fitted curve in the direction sought with a large enough effect; an effect the other way counts as inactive or inconclusive; also: nearly all actives have a fitted effect of over 75% in size; also: potency is read from the fitted curve at half-maximal effect)
Outline: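 CHO cells stably expressing rat M1, pretreated 10 min with compound, then stimulated 30 min with carbachol at EC80 (200 nM) in LiCl-containing buffer pH 7.4; IP1 accumulation read by HTRF competition (665/620 nm).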

[12] = target: Pyruvate kinase (Leishmania mexicana) (UniProt Q27686); experiment: qHTS Validation Assay for Inhibitors of Leishmania Mexicana Pyruvate Kinase (AID 945; active = well fitted curve in the direction sought with a large enough effect; an effect the other way counts as inactive or inconclusive;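 also: 0% = DMSO only neutral control wells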)
Outline: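 Luminescent ATP detection (PKLight) after a 1 h room-temperature reaction of 0.2 nM LmPYK E451W mutant with 0.5 mM PEP and 0.1 mM ADP at pH 7.2. Activity is normalized to DMSO-only control wells.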

[13] = target: Pyruvate kinase PKM (Homo sapiens) (UniProt P14618); experiment: qHTS Assay for Activators of Human Muscle Pyruvate Kinase (AID 954; active = well fitted curve in the direction sought with a large enough effect, not every such curve was filed as active;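 also: 0% = uninhibited enzyme and -100% = no enzyme or full thiadiazolimine inhibition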)
Outline: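 Purified human PKM2 (0.1 nM) with 0.5 mM PEP (Km) and 0.1 mM ADP in 50 mM imidazole pH 7.2, KCl, MgCl2, 1 h at room temperature; ATP formed read by coupled luciferase luminescence. Normalized to no-enzyme/110 uM thiadiazolimine inhibition; 0.3 nM enzyme column for activation.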

[14] = target: Alpha-galactosidase A (Homo sapiens) (UniProt P06280); experiment: Counterscreen for Glucocerebrosidase Inhibitors: qHTS Assay for Human alpha-Galactosidase at pH 4.5 (AID 992; active = well fitted curve in the direction sought with a large enough effect; an effect the other way counts as inactive or inconclusive; also: 0% is about no effect)
Outline: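 Human enzyme (2 nM) with 80 uM 4-methylumbelliferyl alpha-D-galactopyranoside in 50 mM citric acid, 0.005% Tween-20, pH 4.5, 20 min at room temperature. Compounds 0.7 nM–77 uM; fluorescence Ex 365/Em 440 after pH 10 stop; AC50 from Hill fits.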

[15] = target: alpha-glucosidase (Oryza sativa, rice) (UniProt Q653V4); experiment: Counterscreen for Glucocerebrosidase Inhibitors: qHTS Assay for Rice alpha-Glucosidase at pH 5.0 (AID 997; active = well fitted curve in the direction sought with a large enough effect; an effect the other way counts as inactive or inconclusive;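 also: 0% = full activity with enzyme and -100% = basal without enzyme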)
Outline: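 Rice alpha-glucosidase (4 nM final) with 400 uM 4-methylumbelliferyl-alpha-D-glucopyranoside in citrate buffer pH 5.0, 20 min at room temperature, stopped at pH 10; fluorescence 365/440 nm, compounds 0.7 nM–77 uM, AC50 from Hill fits.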

[16] = target: Cytochrome P450 3A4 (Homo sapiens) (UniProt P08684); experiment: qHTS Assay for Inhibitors and Substrates of Cytochrome P450 3A4 (AID 884; active = well fitted curve in the direction sought with a large enough effect; an effect the other way counts as inactive or inconclusive; also: % is scaled to controls: 0 for no effect and ±100 for the full control effect; nearly all actives have a fitted effect of over 50% in size)
Outline: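 20 nM human CYP3A4 with 25 uM Luciferin-PPXE (at KM) in 200 mM KPO4, preincubated 10 min with compound; NADPH regeneration started a 60 min RT reaction. Luciferin detected by luminescence, normalized to 57 uM ketoconazole as full inhibition.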

[17] = target: Cytochrome P450 3A4 (Homo sapiens) (UniProt P08684); experiment: qHTS Assay for Activators of Cytochrome P450 3A4 (AID 885; active = well fitted curve in the direction sought with a large enough effect; an effect the other way counts as inactive or inconclusive; also: potency is read from the fitted curve at half-maximal effect; nearly all actives have a fitted effect of over 65% in size)
Outline: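 Human CYP3A4 (20 nM) with Luciferin-PPXE at 25 uM (its KM) in 200 mM KPO4; 10 min compound preincubation, then NADPH regeneration and 60 min reaction at RT. Luciferin read by luminescence; normalized to 57 uM ketoconazole full inhibition.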

[18] = target: Cytochrome P450 2D6 (Homo sapiens) (UniProt P10635); experiment: qHTS Assay for Inhibitors and Substrates of Cytochrome P450 2D6 (AID 891; active = well fitted curve in the direction sought with a large enough effect; an effect the other way counts as inactive or inconclusive; also: nearly all actives have a fitted effect of over 60% in size; also: potency is read from the fitted curve at half-maximal effect)
Outline: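 Human CYP2D6 (5 nM) with 30 uM Luciferin-ME EGE (at Km) in 100 mM KPO4, compound preincubated 10 min, then NADPH regeneration system for 60 min at room temperature. Luciferin read by luminescence; normalized to 1.43 uM quinidine.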

[19] = target: Muscarinic acetylcholine receptor M1 (Rattus norvegicus) (UniProt P08482); experiment: qHTS Assay for Antagonists of Acetylcholine Muscarinic M1 Receptor: Kinetic Measurement of Intracellular Calcium Response (AID 943; active = well fitted curve in the direction sought with a large enough effect; an effect the other way counts as inactive or inconclusive; also: potency is read from the fitted curve at half-maximal effect; nearly all actives have a fitted effect of over 75% in size)
Outline: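 CHO cells expressing rat M1 receptor, Fluo-4 loaded, preincubated 10 min with compound, then stimulated with EC80 carbachol (100 nM final). Kinetic calcium fluorescence over 4 min; response taken as peak over basal signal.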

[20] = target: Cytochrome P450 2C9 (Homo sapiens) (UniProt P11712); experiment: qHTS Assay for Inhibitors and Substrates of Cytochrome P450 2C9 (AID 883; active = well fitted curve in the direction sought with a large enough effect; an effect the other way counts as inactive or inconclusive; also: % is scaled to controls: 0 for no effect and ±100 for the full control effect; nearly all actives have a fitted effect of over 60% in size)
Outline: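 10nM CYP2C9 + 100uM Luciferin-H (=KM), 25mM KPO4; cpd 10 min 37C; NADPH regen, 60 min 37C; stop/detect with P450 Glo-Buffer 20 min; luminescence. Norm. to 57uM sulphaphenazole as full inhibition.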

[21] = target: Cytochrome P450 2C19 (Homo sapiens) (UniProt P33261); experiment: qHTS Assay for Inhibitors and Substrates of Cytochrome P450 2C19 (AID 899; active = well fitted curve in the direction sought with a large enough effect; an effect the other way counts as inactive or inconclusive; also: nearly all actives have a fitted effect of over 60% in size; also: potency is read from the fitted curve at half-maximal effect)
Outline: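 Luminescent read-out of luciferin formed from Luciferin-H EGE (10uM, equal to KM). Enzyme 5nM in 50mM KPO4; compound added, 10 min at 37C, then NADPH regenerating system for 60 min at 37C. Full inhibition defined by 57uM ketoconazole.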

Sequence of 3',5'-cyclic-AMP phosphodiesterase 4B (Homo sapiens) (Q07343 whole entry, looked up): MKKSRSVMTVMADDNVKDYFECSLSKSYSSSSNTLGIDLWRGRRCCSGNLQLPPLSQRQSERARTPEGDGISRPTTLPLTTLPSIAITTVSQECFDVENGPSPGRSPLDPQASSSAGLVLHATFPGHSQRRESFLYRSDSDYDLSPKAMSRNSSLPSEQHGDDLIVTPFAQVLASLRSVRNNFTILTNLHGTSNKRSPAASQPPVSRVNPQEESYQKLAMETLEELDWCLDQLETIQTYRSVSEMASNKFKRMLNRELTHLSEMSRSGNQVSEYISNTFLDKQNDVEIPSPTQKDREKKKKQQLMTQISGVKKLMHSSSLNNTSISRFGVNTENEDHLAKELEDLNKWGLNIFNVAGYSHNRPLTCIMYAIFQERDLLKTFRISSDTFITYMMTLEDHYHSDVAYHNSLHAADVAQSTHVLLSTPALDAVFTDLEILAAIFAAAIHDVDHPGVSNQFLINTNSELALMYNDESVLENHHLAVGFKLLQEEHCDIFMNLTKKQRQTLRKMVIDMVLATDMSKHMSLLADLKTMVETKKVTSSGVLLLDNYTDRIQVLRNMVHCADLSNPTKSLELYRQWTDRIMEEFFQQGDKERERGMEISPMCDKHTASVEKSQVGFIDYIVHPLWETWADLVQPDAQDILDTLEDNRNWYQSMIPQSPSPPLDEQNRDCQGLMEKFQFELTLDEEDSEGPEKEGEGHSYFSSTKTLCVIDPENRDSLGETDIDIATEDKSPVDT
Sequence of Muscarinic acetylcholine receptor M1 (Rattus norvegicus) (P08482 whole entry, looked up): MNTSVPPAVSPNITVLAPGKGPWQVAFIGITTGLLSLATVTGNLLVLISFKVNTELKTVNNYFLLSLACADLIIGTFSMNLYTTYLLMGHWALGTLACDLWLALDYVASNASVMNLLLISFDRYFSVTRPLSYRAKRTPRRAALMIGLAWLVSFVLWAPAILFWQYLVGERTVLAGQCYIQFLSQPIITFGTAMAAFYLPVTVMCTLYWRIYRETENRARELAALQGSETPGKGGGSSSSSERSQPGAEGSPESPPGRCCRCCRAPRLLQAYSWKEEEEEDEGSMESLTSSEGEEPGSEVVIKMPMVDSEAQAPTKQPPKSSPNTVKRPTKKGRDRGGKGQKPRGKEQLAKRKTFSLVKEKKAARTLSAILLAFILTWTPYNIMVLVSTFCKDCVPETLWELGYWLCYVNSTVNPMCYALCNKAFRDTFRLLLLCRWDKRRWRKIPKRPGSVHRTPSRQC
Sequence of Cytochrome P450 1A2 (Homo sapiens) (P05177 whole entry, looked up): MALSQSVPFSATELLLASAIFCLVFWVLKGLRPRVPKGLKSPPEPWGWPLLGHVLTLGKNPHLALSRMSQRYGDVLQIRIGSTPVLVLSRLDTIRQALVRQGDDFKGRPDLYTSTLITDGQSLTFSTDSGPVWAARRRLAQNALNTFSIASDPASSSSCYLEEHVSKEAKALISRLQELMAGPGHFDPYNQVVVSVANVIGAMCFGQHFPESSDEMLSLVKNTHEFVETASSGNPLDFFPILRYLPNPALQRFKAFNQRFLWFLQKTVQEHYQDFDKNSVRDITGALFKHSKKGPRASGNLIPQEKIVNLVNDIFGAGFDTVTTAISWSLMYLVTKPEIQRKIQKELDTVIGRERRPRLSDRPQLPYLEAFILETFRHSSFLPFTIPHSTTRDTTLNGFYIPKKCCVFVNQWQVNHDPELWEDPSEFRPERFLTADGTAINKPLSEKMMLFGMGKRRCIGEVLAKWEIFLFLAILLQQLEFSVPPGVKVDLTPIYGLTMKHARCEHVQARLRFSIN
Sequence of Glucocorticoid receptor (Homo sapiens) (P04150 whole entry, looked up, the tested form may be a part): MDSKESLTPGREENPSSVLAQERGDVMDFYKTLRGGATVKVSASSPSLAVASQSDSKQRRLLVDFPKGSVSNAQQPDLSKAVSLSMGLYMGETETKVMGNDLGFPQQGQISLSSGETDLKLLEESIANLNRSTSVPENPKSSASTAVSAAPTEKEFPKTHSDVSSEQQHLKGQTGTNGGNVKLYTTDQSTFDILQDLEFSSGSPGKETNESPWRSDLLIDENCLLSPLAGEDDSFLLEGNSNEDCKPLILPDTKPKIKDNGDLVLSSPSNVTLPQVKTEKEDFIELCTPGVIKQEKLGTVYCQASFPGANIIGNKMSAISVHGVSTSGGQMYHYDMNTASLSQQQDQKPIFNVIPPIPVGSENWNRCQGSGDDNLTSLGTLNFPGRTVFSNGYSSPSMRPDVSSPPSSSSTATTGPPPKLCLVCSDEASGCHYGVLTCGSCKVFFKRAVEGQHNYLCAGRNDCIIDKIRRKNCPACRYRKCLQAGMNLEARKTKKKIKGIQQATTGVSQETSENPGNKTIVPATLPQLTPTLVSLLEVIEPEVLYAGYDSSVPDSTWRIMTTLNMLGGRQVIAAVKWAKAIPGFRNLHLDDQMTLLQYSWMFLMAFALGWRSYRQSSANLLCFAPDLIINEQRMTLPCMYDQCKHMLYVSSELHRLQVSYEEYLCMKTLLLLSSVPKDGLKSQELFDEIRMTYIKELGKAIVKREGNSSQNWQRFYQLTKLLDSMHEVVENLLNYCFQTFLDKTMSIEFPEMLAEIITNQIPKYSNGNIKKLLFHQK
Sequence of Pyruvate kinase PKM (Homo sapiens) (P14618 whole entry, looked up): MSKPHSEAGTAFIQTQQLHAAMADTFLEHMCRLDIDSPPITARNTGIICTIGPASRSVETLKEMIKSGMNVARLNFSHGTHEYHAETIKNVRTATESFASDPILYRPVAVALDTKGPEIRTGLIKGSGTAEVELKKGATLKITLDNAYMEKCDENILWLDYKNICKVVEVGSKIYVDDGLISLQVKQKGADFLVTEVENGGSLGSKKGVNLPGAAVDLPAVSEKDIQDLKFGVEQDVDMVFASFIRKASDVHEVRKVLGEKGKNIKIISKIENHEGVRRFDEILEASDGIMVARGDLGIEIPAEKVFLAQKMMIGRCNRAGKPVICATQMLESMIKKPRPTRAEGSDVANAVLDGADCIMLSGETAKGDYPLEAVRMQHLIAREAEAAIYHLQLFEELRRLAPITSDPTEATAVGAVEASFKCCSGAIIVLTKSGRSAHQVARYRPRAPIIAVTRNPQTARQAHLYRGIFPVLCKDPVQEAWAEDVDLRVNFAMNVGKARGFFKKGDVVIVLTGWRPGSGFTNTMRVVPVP
Sequence of Pyruvate kinase (Leishmania mexicana) (Q27686 2-499 E452W): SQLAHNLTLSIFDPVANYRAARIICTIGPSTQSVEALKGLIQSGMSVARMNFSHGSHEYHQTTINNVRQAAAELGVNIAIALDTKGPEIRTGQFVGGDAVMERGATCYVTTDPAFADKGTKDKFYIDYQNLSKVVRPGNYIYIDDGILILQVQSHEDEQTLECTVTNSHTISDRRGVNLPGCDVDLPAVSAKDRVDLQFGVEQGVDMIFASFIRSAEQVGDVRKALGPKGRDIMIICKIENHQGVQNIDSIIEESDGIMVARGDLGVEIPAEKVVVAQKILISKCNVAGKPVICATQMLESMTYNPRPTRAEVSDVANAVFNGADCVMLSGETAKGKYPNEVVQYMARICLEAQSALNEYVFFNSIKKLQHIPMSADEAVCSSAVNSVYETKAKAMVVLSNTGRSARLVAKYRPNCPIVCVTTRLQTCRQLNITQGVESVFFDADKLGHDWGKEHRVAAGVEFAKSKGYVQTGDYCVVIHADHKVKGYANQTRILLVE
Sequence of Alpha-galactosidase A (Homo sapiens) (P06280 whole entry, looked up): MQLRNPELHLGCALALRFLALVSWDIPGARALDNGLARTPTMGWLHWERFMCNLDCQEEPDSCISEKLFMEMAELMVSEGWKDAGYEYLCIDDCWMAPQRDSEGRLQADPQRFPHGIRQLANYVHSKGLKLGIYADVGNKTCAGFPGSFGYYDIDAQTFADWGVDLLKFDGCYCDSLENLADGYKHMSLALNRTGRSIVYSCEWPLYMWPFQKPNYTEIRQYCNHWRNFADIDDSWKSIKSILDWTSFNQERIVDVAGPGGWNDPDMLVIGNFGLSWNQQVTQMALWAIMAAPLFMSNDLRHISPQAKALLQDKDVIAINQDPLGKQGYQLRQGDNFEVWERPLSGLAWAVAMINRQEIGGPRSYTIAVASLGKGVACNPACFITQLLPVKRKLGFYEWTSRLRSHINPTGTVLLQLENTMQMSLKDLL
Sequence of Cytochrome P450 2C19 (Homo sapiens) (P33261 whole entry, looked up): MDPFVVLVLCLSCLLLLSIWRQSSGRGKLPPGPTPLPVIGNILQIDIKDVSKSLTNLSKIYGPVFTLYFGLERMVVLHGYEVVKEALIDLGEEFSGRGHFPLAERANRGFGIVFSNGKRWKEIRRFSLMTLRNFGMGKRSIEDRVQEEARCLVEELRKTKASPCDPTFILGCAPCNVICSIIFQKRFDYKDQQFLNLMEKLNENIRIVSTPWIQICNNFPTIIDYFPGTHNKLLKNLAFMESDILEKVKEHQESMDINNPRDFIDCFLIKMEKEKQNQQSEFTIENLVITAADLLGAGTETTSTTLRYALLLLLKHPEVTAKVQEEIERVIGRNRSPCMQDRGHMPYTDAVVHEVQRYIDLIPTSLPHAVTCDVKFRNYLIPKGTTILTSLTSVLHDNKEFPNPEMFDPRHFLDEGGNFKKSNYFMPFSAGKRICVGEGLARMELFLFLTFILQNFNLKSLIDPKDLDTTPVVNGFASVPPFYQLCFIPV
Sequence of Cytochrome P450 3A4 (Homo sapiens) (P08684 whole entry, looked up): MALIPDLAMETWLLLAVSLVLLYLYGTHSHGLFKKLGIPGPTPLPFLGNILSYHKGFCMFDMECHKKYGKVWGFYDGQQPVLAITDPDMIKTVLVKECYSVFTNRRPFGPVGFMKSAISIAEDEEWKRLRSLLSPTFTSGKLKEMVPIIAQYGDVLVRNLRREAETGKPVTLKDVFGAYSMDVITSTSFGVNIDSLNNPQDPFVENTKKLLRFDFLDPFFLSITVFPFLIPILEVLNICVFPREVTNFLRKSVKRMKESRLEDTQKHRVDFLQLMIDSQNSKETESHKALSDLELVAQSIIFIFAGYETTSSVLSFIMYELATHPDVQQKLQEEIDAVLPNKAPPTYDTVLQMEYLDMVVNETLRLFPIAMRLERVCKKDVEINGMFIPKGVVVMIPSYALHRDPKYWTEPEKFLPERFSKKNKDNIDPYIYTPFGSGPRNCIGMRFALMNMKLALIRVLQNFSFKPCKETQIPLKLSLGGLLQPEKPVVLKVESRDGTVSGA

CN1CCc2c(c3c(n2C)CCN(C)[C@@H]3c2cccnc2)[C@H]1c1cccnc1
inactive: activity change, negative = inhibition [1] 5.56% | activity change, negative = inhibition [2] 8.24% | activity, negative = inhibition [3] 9.53%

Nc1nonc1OCCc1ccccc1
inactive: activity change, negative = inhibition [1] 2.66% | activity change, negative = inhibition [2] 3.18% | activity, negative = inhibition [3] -6.28%

CO[C@H]1C=CO[C@@]2(C)Oc3c(C)c(O)c4c(O)c(c(C=NN5CCN(C)CC5)c(O)c4c3C2=O)NC(=O)C(C)=CC=C[C@H](C)[C@H](O)[C@@H](C)[C@@H](O)[C@@H](C)[C@H](OC(C)=O)[C@@H]1C
inactive: activity change, negative = inhibition [1] -3.11% | activity change, negative = inhibition [2] 18.4% | activity, negative = inhibition [3] 1.14%

CCCCCCCCCCCCCCCCCCNC(=O)OC[C@@H](COP(=O)([O-])OCC[n+]1ccsc1)OC
inactive: activity change, negative = inhibition [1] 1.14% [at 38 µM] | Potency [4] | activity, negative = inhibition [3] -15% [at 38 µM] | Potency [5] > 46 µM | Potency [6] > 46 µM | Potency [7] | Potency [8] | outcome [9] | Potency [10] | Potency [11] | Potency [12] | outcome [13] | outcome [14] | outcome [15]

CCCN(CCc1ccccc1)[C@H]1CCc2c(O)cccc2C1
inactive: activity change, negative = inhibition [1] 9.86% [at 38 µM] | activity, negative = inhibition [3] -8.8% [at 38 µM] | Potency [5] > 46 µM | Potency [6] > 46 µM | Potency [7] | outcome [9] | Potency [16] | Potency [12] | outcome [13] | outcome [14] | outcome [15]
active: Potency [4] 12.6 µM | Potency [17] 12.6 µM | Potency [18] 0.501 µM | Potency [19] 0.501 µM | Potency [11] 2.82 µM

OC[C@@H]1O[C@@H](n2cnc3c(NCCc4ccccc4)ncnc32)[C@@H](O)[C@H]1O
inactive: activity change, negative = inhibition [1] -4.22% [at 38 µM] | Potency [4] | activity, negative = inhibition [3] 0.109% [at 38 µM] | Potency [5] > 46 µM | Potency [6] > 46 µM | Potency [7] | Potency [8] | Potency [20] | Potency [18] | Potency [21]

N=C1[C@@H](O)[C@]2(I)c3ccccc3N3C(=N)[C@H](O)[C@@H]4c5ccccc5N1[C@@H]4[C@@H]32
active: Potency [4] 2.51 µM | Potency [21] 3.16 µM
inactive: activity change, negative = inhibition [1] 9.35% [at 7.69 µM] | Potency [5] > 46 µM | Potency [6] > 9.22 µM | activity change, negative = inhibition [7] -25.9% [at 11.4 µM] | Potency [8]
